Experimental data taken from PubChem BioAssay.
Calls of active or inactive are those of the source.

Tests used:
[1] = small molecules captured by biotinylated probe aFSTL3 – biochemical, small-molecule microarray, fluorescence 635/667, stem cell growth factor project, primary screen (AID 1064); settings: higher = more signal;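 note: measures binding of the biotinylated anti-FSTL3 antibody to printed compounds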
[2] = binders from COS7 lysate, DM2A8 probe, primary screen, torsin A project, cell lysate, small-molecule microarray, fluorescence 635/667 (AID 1065); settings: higher = more signal, COS7 lysate expressing mutant human TOR1A
[3] = small molecules captured by biotinylated probe aFGF2 – biochemical, small-molecule microarray, fluorescence 635/667, stem cell growth factor project, primary screen (AID 1067); settings: higher = more signal;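 note: measures binding of biotinylated aFGF2 protein to printed compounds on slides; z-score merges feature fluorescence and signal-to-noise across triplicate slides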
[4] = small molecules captured by biotinylated probe aFGF10 – biochemical, small-molecule microarray, fluorescence 635/667, stem cell growth factor project, primary screen (AID 1071); settings: higher = more signal;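 note: score merges 667 nm spot intensity and signal to noise from triplicate slides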
[5] = target: Neurogenic locus notch homolog protein 2 (Homo sapiens) (UniProt Q04721); test: small molecules binding Notch2 protein – biochemical, small-molecule microarray, 635 nm fluorescence, stem cell growth factors, primary screen (AID 1073); settings: higher = more signal
Neurogenic locus notch homolog protein 2 (Homo sapiens), sequence (Q04721 whole entry, looked up, canonical isoform): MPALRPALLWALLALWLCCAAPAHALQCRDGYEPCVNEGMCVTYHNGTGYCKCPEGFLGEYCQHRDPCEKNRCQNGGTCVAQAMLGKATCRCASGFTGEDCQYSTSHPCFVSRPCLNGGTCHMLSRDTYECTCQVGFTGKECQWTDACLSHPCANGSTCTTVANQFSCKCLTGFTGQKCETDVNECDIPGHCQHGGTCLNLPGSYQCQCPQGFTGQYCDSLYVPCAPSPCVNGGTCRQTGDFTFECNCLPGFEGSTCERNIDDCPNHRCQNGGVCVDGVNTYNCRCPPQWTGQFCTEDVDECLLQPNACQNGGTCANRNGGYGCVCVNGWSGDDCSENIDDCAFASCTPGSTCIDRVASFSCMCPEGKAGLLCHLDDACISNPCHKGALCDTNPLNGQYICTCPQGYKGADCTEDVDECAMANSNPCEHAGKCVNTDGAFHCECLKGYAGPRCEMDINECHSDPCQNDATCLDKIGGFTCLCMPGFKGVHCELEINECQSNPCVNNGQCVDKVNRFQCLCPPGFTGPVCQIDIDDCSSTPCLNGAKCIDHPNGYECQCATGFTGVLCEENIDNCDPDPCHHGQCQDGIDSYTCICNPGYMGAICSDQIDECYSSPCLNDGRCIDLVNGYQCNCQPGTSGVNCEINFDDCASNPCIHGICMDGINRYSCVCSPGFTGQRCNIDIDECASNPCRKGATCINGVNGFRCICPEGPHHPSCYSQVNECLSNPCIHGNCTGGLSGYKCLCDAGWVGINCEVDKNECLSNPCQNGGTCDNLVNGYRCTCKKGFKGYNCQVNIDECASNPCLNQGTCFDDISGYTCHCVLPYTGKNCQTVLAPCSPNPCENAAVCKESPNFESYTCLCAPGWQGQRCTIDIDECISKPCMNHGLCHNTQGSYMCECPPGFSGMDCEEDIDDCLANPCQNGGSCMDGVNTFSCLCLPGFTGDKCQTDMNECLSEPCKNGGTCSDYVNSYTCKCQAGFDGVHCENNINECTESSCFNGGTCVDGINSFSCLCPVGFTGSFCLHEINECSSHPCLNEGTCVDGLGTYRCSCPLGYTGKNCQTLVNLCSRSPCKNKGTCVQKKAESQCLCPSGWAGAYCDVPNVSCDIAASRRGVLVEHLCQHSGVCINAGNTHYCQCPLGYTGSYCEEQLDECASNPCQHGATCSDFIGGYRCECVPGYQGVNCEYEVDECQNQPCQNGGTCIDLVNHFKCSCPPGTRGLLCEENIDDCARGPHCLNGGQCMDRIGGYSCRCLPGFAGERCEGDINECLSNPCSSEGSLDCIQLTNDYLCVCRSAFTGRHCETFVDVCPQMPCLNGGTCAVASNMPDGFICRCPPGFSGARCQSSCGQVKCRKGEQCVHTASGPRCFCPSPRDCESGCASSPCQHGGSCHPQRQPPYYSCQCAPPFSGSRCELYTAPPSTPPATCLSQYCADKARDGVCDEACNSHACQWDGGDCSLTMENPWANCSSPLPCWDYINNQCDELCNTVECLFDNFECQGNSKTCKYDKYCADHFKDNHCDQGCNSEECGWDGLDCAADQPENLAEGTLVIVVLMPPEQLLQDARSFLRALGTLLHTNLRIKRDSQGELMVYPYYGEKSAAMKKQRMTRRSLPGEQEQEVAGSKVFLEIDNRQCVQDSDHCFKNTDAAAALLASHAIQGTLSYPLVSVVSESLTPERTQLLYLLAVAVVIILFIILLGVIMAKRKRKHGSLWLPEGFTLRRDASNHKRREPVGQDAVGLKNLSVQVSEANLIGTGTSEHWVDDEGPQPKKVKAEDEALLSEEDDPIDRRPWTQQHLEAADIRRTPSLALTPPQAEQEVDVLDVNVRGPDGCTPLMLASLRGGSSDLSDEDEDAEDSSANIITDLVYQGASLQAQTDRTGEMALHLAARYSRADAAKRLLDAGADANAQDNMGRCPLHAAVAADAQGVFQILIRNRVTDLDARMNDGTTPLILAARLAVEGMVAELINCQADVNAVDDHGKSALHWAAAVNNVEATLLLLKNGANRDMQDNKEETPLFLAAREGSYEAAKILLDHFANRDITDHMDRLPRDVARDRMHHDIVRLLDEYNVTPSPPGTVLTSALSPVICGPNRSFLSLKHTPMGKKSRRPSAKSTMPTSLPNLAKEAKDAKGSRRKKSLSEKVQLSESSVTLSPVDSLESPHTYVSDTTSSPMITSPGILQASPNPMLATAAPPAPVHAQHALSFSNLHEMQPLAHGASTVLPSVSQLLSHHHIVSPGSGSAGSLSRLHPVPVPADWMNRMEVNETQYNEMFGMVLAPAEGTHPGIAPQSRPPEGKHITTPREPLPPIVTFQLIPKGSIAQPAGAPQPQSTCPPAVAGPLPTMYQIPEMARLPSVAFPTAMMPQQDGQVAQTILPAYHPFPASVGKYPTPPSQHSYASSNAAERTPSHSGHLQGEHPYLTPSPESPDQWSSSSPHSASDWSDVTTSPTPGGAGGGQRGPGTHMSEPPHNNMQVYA

[6] = target: Pro-neuregulin-1, membrane-bound isoform (Homo sapiens) (UniProt Q02297); test: small molecules binding neuregulin-1 protein – biochemical, small-molecule microarray, fluorescence 635/667, psychiatric disease protein project, primary screen (AID 1075); settings: NRG1 binding, 635 nm fluorescence, higher = more signal;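 note: score combines 667 nm spot fluorescence with signal to noise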
[7] = tested on: Neuregulin-1 EGF-like domain; test: small molecules binding NRG1 EGF domain – biochemical, small-molecule microarray, 635 nm fluorescence, primary screen (AID 1081); settings: higher = more signal;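 note: binding of the protein to compounds printed on small-molecule microarray slides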
[8] = FRG1 expression reporter modulators in myotubes – cell-based, C2C12 myotubes, firefly/Renilla luciferase, luminescence, FRG1 inhibition for FSHD, primary screen (AID 1084); settings: FRG1 promoter luciferase, higher = more signal, called active from +8 up or from −8 down
[9] = small molecules captured by biotinylated probe aFST – biochemical, small-molecule microarray, fluorescence 635/667, stem cell growth factor project, primary screen (AID 1086); settings: higher = more signal;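 note: score merges 667 nm fluorescence with signal-to-noise of each printed compound spot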
[10] = binders of probe aHhip on microarray, primary screen, stem cell growth factor project, biochemical, small-molecule microarray, fluorescence 635/667 (AID 1087); settings: higher = more signal;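 note: score merges spot fluorescence at 667nm with spot signal to noise ratio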
[11] = tested on: PRMT1 (protein arginine N-methyltransferase 1); test: small molecules binding arginine methyltransferase PRMT1 – biochemical, small-molecule microarray, 635 nm fluorescence, primary screen (AID 1088); settings: higher = more signal;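 note: binding of Prmt1 protein to compounds spotted on small-molecule microarray slides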
[12] = growth effects on S. cerevisiae YJM789 – YJM789 clinical isolate, OD600, 24 h, basal, primary screen (AID 1089); settings: higher = more signal, called active from +8 up or from −8 down;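 note: growth of clinical yeast isolate S. cerevisiae YJM 789 seeded 1000 cells per well; test concentration not given here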
[13] = S. pombe growth modifiers, basal conditions – strain 972, OD600, 24 h, no modulator, primary screen (AID 1090);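 note: basal condition with compound alone and no growth modifier present; test concentration not given here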; settings: S. pombe 972 growth, higher = more signal, called active from +8 up or from −8 down
[14] = budding yeast growth modifiers under rapamycin – strain BY4716, OD600, 96 h, primary screen (AID 1091); note: test concentration not given here; settings: S. cerevisiae BY4716 + rapamycin, higher = more signal, called active from +8 up or from −8 down
[15] = target: Torsin-1A-interacting protein 2 (Homo sapiens) (UniProt Q8NFQ8); test: small molecules binding lysate-expressed LULL1 – cell lysate, human LULL1 lysate, 635/667 nm fluorescence, primary screen (AID 1092); settings: small-molecule microarray, hLULL1 lysate binding, 635 nm fluorescence; higher = more signal;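 note: probe is lysate of COS7 cells overexpressing human LULL1; score merges per-feature 667 nm fluorescence with signal-to-noise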
[16] = optical density change of DRC41 E. coli – strain DRC41, OD650, 24 h, E. coli filamentation project, primary screen (AID 1093);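 note: MC1000 strain lacking acrAB efflux and sulA so SOS filamentation is blocked; test concentration not given here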; settings: E. coli DRC41 growth, higher = more signal, called active from +8 up or from −8 down
[17] = probe aLefty2 binding to arrayed compounds – biochemical, biotinylated probe, 635/667 nm fluorescence, primary screen (AID 1094); settings: small-molecule microarray, higher = more signal;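 note: score merges spot fluorescence near 667 nm with spot signal-to-noise ratio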
[18] = tested on: Noggin (protein binding on small-molecule microarray); test: small molecules binding Noggin protein – biochemical, 635/667 nm fluorescence, primary screen (AID 1095); settings: 635 nm fluorescence, higher = more signal;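 note: score merges 667 nm feature fluorescence with signal to noise over triplicate slides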
[19] = target: Neurogenic locus notch homolog protein 3 (Homo sapiens) (UniProt Q9UM47); test: small molecules binding NOTCH3 protein – biochemical, 635/667 nm fluorescence, primary screen (AID 1096); settings: small-molecule microarray, 635 nm fluorescence, higher = more signal
Neurogenic locus notch homolog protein 3 (Homo sapiens), sequence (Q9UM47 whole entry, looked up): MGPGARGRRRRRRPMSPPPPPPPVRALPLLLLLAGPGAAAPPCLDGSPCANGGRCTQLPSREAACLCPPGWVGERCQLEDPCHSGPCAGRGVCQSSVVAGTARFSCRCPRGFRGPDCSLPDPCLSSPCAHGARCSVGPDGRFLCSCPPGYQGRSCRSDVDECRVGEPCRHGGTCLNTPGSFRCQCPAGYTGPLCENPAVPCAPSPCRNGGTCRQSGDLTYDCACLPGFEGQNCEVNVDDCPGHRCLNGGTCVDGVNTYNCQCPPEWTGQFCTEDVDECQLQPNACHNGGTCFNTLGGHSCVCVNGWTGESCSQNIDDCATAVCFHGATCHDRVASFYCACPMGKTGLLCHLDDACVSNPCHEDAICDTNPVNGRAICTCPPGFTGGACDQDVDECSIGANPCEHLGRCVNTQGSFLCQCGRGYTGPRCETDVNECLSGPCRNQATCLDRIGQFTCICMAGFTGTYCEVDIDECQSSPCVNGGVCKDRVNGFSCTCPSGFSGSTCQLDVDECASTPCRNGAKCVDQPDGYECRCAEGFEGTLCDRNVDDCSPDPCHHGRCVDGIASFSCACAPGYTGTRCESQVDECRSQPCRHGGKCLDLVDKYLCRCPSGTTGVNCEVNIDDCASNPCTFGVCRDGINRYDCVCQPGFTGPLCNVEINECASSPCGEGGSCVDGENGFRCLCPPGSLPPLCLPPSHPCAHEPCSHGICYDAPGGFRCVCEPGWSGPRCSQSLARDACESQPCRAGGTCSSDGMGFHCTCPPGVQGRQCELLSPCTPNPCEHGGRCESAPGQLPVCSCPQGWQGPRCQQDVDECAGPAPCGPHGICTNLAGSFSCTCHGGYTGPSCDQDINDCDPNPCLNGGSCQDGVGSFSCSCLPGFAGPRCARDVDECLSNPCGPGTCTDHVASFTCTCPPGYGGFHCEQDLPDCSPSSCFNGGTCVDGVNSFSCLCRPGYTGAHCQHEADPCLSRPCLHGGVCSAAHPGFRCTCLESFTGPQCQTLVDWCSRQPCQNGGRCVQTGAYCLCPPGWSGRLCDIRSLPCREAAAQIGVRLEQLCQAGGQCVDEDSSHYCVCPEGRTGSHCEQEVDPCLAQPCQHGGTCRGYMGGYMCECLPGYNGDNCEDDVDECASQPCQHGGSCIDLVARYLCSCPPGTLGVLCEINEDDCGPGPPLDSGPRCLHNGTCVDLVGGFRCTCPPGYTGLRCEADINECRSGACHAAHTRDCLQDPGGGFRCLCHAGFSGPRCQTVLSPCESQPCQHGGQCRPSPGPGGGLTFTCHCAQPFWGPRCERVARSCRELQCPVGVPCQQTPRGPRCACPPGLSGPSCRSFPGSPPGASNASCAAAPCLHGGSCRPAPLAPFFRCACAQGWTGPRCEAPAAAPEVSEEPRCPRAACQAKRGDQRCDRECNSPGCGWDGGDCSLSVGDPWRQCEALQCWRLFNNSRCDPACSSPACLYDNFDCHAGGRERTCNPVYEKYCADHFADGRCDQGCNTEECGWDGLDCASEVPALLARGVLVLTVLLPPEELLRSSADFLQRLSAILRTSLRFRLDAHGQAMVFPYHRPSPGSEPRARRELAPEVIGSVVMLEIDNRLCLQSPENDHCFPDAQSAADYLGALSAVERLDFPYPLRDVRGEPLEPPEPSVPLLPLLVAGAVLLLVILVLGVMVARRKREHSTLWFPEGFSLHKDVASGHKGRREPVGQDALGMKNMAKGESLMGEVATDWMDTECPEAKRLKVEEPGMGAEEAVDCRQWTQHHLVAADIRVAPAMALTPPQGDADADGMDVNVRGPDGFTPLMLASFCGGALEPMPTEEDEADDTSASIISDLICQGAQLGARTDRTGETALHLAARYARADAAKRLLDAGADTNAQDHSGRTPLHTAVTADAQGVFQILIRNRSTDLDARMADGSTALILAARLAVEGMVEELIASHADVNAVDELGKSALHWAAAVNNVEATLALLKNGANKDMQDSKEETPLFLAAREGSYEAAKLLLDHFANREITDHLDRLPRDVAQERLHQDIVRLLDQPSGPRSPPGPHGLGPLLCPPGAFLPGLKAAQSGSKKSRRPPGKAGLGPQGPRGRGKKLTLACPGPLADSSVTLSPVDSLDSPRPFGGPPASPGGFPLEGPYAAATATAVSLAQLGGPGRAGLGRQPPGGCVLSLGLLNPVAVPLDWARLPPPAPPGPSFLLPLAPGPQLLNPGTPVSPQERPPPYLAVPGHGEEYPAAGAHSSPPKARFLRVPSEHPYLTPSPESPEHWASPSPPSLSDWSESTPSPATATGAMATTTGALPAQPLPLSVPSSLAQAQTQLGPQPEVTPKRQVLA

[20] = probe aEGFR binding to arrayed compounds – biochemical, biotinylated probe, 635/667 nm fluorescence, primary screen (AID 1097); settings: small-molecule microarray, higher = more signal;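 note: probe is a biotinylated anti-EGFR antibody binding compounds printed on slides; score combines fluorescence near 667 nm and signal to noise of each spot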

Row | SMILES | composite z-score [1] | composite z-score [2] | composite z-score [3] | composite z-score [4] | composite z-score [5] | composite z-score [6] | composite z-score [7] | z-score [8] | composite z-score [9] | composite z-score [10] | composite z-score [11] | z-score [12] | z-score [13] | z-score [14] | composite z-score [15] | z-score [16] | composite z-score [17] | composite z-score [18] | composite z-score [19] | composite z-score [20]
1 | O=C(CS)NCCCCCCNC(=O)[C@H]1C[C@H]2C(=O)NCC(=O)N2[C@H]1c1ccc(O)cc1 | 0.249 | -0.465 | -0.137 | 0.263 | -0.355 | 1.22 | 1.32 | -0.348 (inactive) | -0.346 | 0.0201 | 0.16 | -0.408 (inactive) | 0.0177 (inactive) | 0.505 (inactive) | 1.46 | -0.449 (inactive) | -0.0903 | 0.384 | 0.0288 | -0.136
2 | O=C1C2C=CC(C(O)c3ccc(B(O)O)cc3)N(Nc3ccccc3)C2C(=O)N1c1ccccc1 (stereo not given) | 0.72 | 0.0762 | 0.0533 | -0.132 | 0.971 | 1.38 | -0.401 | 4.59 (inactive) | 0.302 | -0.299 | -0.592 | 0.428 (inactive) | -4.7 (inactive) | 0.642 (inactive) | 0.935 | -1.2 (inactive) | 0.229 | -1.11 | -0.085 | -0.041
3 | CCCCC=C[C@@H](NC(=O)c1ccco1)c1ccccc1 | -0.0252 | 0.0908 | 0.0603 | 0.372 | 0.929 | 0.783 | -0.628 | 1.36 (inactive) | 0.199 | 0.525 | -0.568 | 0.529 (inactive) | 1 (inactive) | 1.92 (inactive) | 0.539 | -0.675 (inactive) | -0.0251 | 0.103 | 0.657 | 0.0836
4 | CCCCC(CC)C(O)C1C=CC2C(=O)N(c3ccccc3)C(=O)C2N1Nc1ccccc1 (stereo not given) | 0.0807 | 0.34 | 0.0472 | 0.698 | 1.46 | 0.796 | 1.06 | -0.274 (inactive) | 1.1 | -0.0618 | 0.527 | 0.549 (inactive) | 0.645 (inactive) | 0.804 (inactive) | 2.94 | -1.54 (inactive) | 0.0319 | -0.0087 | 1.11 | 0.0276
5 | O=C1C2C=CC(C(O)c3ccc(F)cc3)N(Nc3ccccc3)C2C(=O)N1c1ccccc1 (stereo not given) | 0.719 | 0.616 | 0.0332 | 0.407 | 0.314 | 0.828 | 1.14 | -1.65 (inactive) | 0.593 | 0.0053 | 0.435 | 0.874 (inactive) | 1.31 (inactive) | 1.59 (inactive) | 3.15 | -0.754 (inactive) | 0.388 | -1.2 | 0.246 | -0.0111
6 | [N-]=[N+]=NCc1ccccc1C[C@]1(C(=O)O)N=C(c2ccc(OCCCO)cc2)O[C@H]1c1ccccc1 | 0.32 | 0.474 | -0.0184 | 0.39 | 0.0892 | 1.09 | 0.976 | -2.33 (inactive) | 0.219 | -0.261 | 1.01 | -0.143 (inactive) | -0.305 (inactive) | -1.36 (inactive) | 1.86 | 0.279 (inactive) | -0.0221 | -0.985 | 0.204 | -0.232
7 | CCOC(=O)[C@H]1C[C@H]2O[C@@]23C[C@H]1C(=O)N1CCCC1[C@@H]3O[Si](C)(C)C(C)(C)C (stereo not given in full) | -0.328 | -0.537 | -0.104 | -0.101 | -0.547 | -0.333 | -0.76 | -0.184 (inactive) | 0.0204 | 0.0274 | 0.105 | -0.938 (inactive) | -3.58 (inactive) | -1.12 (inactive) | -0.0341 | -0.788 (inactive) | 0.807 | 0.478 | -0.288 | -0.149
8 | C=CCC(OC(C)=O)[C@@H]1[C@@H](N(Cc2ccc(-c3cccc(C(F)(F)F)c3)o2)C(=O)c2ccc(C)cc2)c2cc(OCCCO)ccc2N1C(=O)c1ccc(-c2ccccc2)cc1 (stereo not given in full) | -0.322 | -0.179 | -0.129 | 0.265 | 0.0105 | -0.416 | -0.515 | 0.887 (inactive) | 0.137 | -0.214 | 0.0003 | 0.0652 (inactive) | -1.07 (inactive) | 0.271 (inactive) | 0.476 | 1.03 (inactive) | -0.194 | 0.507 | 0.46 | -0.139
9 | O=C1OCCC=C[C@H]2OC34C=CCN(Cc5ccccc5)C(=O)[C@H]3N(CCCCCCO)C(=O)[C@@H]4C12 (stereo not given in full) | 0.359 | -1.01 | -0.196 | -0.384 | -0.91 | 1.88 | 0.92 | -0.386 (inactive) | -0.26 | -0.621 | 0.831 | 0.104 (inactive) | -0.0853 (inactive) | -0.0696 (inactive) | 3.21 | 0.801 (inactive) | -0.42 | -0.485 | 0.127 | -0.309
10 | CCC(CC)C(O)C1C=CC2C(=O)N(c3ccccc3)C(=O)C2N1Nc1ccc(C#N)cc1 (stereo not given) | 1.07 | 0.693 | 0.326 | 0.884 | 1.64 | 1.77 | 1.29 | -1.02 (inactive) | 1.22 | -0.271 | 1.55 | -0.295 (inactive) | 0.621 (inactive) | 1.28 (inactive) | 3.2 | -0.279 (inactive) | 0.615 | -0.136 | 1.04 | 0.334
11 | O=C1N(CCS(=O)(=O)c2ccccc2)c2ccccc2C[C@@]12COC(c1ccc(OCCCO)cc1)=N2 | -0.178 | 0.858 | 0.0887 | 0.322 | 1.33 | 1.11 | 1.33 | 1.18 (inactive) | 0.971 | 0.075 | 1.47 | 0.631 (inactive) | -1.07 (inactive) | 1.14 (inactive) | 2.9 | -0.405 (inactive) | 0.456 | 0.75 | 1.07 | 0.242
